Laboratory results published in PubChem BioAssay.

Experiment: probe aCHRDL2 binding to arrayed compounds – biochemical, biotinylated probe, 635/667 nm fluorescence, primary screen (AID 1100)
Details: small-molecule microarray, higher = more signal

Going from COC(=O)[C@H]1N=C(c2ccc(OCCCO)cc2)O[C@H]1c1ccccc1CN=[N+]=[N-] to [N-]=[N+]=NCc1ccccc1[C@H]1OC(c2ccc(OCCCO)cc2)=N[C@@]1(Cc1ccccc1)C(N)=O, the composite z-score falls from 1.22 to 0.947.

First: C[N+](C)(C)CCCCNC(=O)[C@H]1C[C@H]2C(=O)NCC(=O)N2[C@H]1c1ccc(O)cc1
Second: CN(C)CCCCCCNC(=O)[C@@H]1C[C@@H]2C(=O)NCC(=O)N2[C@@H]1c1ccc(O)cc1
The composite z-score of the first is lower: -0.31 for the first, -0.29 for the second.

Compared with COc1ccc(C#Cc2ccc3c(c2)[C@]2(C(=O)N3)[C@H](c3ccc(OCCO)cc3)N3[C@H](c4ccccc4)[C@H](c4ccccc4)OC(=O)[C@H]3[C@@H]2C(=O)N2CCN(c3ncccn3)CC2)cc1, CCOC(=O)C[C@H]1[C@H](OC(=O)c2ccc(C(=O)c3ccccc3)cc2)[C@@H](NC(=O)C2CCCCC2)c2cc(OCCCO)ccc2N1C(=O)Cc1ccc(OC)cc1 is higher in composite z-score: -0.275 for the first, 0.7 for the second.

Going from C#CCOC(=O)N[C@H](C=CCCCC)c1ccccc1 to CCCCCCCCCCC(O)C1C=CC2C(=O)NC(=O)C2N1Nc1ccccn1 (stereo unspecified), the composite z-score falls from 0.942 to 0.883.

Compared with COc1cccc(C[C@H]2C[C@@H](CO[Si](C(C)C)(C(C)C)C(C)C)N3C(=O)[C@]4(C(C)=O)O[C@]23[C@H]2C(=O)N(C)C(=O)[C@H]24)c1, C[N+](C)(C)CCCC[C@@H]1NC(=O)[C@@H]2C[C@H](C(=O)NCCCCCNC(=O)CS)[C@H](c3cccc(OCCO)c3)N2C1=O is higher in composite z-score: -0.463 for the first, -0.149 for the second.

In the case of C=C(COC)/C(=C/C[C@@H](OC(=O)c1ccncc1)c1cccc(OCCO)c1)c1cc(C(=O)OC)ccc1OC, the composite z-score was -0.471.
